# According to ChEMBL document CHEMBL4513149, “CO-ADD screening of MMV (CH) - MMV compounds” (2021):
# Hit rate of the full screen: of about 23,000 compounds, about 30 (0.1%) showed an effect of 50% or more. For the sample, strong results were picked, then their nearest neighbours and some compounds at random. Potency and affinity values are given separately.
# Tested on: Pseudomonas aeruginosa
# Details: Concentration 20 uM; ASSAY_TEST Inhibition of Bacterial Growth; detection method Absorption (OD600); MEDIA CAMHB; plate type 384well; NBS; CORNING #3640; time 18 hr
row,SMILES,Inhibition [%]
1,Cl.O=C(Nc1ccc(N2CCNCC2)nc1)c1oc(-c2ccccc2)nc1C(F)(F)F,-17.92
2,N=C(N)c1ccc(-c2cc(-c3ccccc3)on2)cc1,13.36
3,CC(C)=CCC/C(C)=C\CNCCNC1C2CC3CC(C2)CC1C3 (centres undefined),27.33
4,O=C(c1ccc(F)cc1)N(CCNc1ccccc1)c1ccccc1,12.58
